Laboratory results from article PMC7862700, “An all-to-all approach to the identification of sequence-specific readers for epigenetic DNA modifications on cytosine”.

Experiments:
Test in all cases: DAPPL (digital affinity profiling via proximity ligation, sequencing); 10 mM Tris-HCl pH 7.5, 50 mM NaCl, 1 mM DTT, 4% glycerol, room temperature, 30 min; GST-TFs on glutathione beads, 16-mer random dsDNA library, 0.1% formaldehyde crosslink after washing; high values mean tight binding
Settings in all cases: protein: recombinant; tags: N-terminal GST; dsDNA, one strand shown
[1] = target: T1, FLI1 (Homo sapiens, UniProt Q01543 1-452)
T1 sequence: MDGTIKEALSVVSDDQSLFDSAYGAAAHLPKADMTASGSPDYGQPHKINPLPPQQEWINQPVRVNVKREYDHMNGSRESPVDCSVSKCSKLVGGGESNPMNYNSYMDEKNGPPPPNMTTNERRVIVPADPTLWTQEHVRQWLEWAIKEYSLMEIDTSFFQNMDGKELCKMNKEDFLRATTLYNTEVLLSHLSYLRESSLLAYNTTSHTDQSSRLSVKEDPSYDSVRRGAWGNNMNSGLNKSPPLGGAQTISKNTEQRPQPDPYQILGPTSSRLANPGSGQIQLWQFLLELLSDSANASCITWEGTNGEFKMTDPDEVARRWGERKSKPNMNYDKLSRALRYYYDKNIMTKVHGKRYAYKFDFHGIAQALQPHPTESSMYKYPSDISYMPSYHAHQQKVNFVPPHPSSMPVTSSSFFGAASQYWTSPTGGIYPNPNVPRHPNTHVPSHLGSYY
Outline: (§1)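 The binding signal reported is, for every hexamer, its read frequency for a factor over its read frequency for the tag-only sample. Reads came from pools of yeast-expressed, GST-fused human transcription factors on glutathione beads, barcoded with DNA and mixed with that sample, which were incubated with 200 nmole of a random double-stranded 16-mer DNA library in Tris/NaCl/DTT/glycerol buffer at room temperature for 30 min. After washing, the pools were crosslinked with 0.1% formaldehyde, proximity-ligated with BsaI/T4 ligase for 1 h at 37 °C, PCR-amplified and sequenced on an Illumina NextSeq500.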

[2] = target: T2, ELK1 (Homo sapiens, UniProt P19419 1-428)
T2 sequence: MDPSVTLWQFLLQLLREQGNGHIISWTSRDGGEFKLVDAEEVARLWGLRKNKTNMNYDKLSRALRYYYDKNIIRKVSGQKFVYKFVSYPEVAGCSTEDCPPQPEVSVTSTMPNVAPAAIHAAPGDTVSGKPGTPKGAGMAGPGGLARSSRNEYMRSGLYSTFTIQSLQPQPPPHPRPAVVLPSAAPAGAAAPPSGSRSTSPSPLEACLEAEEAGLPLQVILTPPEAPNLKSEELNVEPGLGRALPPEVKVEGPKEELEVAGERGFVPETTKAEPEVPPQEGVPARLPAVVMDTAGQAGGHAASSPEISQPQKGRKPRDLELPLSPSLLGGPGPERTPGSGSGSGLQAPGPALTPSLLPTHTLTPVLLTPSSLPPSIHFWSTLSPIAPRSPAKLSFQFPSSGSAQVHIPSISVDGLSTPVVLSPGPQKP
Outline: as §1

[3] = target: T3, GABPA (Homo sapiens, UniProt Q06546 1-454)
T3 sequence: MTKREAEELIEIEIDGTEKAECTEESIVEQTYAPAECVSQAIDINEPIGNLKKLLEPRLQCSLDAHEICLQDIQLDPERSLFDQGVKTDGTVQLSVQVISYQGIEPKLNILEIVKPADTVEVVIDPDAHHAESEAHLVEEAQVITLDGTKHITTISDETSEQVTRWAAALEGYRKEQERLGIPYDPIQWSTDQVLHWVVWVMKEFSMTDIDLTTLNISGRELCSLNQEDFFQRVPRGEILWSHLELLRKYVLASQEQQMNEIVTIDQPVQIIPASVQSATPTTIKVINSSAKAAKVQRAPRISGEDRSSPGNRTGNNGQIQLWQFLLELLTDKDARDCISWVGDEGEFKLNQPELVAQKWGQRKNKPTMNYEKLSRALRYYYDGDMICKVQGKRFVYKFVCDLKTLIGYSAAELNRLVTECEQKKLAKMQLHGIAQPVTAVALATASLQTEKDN
Outline: as §1

[4] = target: T4, ERG (Homo sapiens, UniProt P11308 1-479)
T4 sequence: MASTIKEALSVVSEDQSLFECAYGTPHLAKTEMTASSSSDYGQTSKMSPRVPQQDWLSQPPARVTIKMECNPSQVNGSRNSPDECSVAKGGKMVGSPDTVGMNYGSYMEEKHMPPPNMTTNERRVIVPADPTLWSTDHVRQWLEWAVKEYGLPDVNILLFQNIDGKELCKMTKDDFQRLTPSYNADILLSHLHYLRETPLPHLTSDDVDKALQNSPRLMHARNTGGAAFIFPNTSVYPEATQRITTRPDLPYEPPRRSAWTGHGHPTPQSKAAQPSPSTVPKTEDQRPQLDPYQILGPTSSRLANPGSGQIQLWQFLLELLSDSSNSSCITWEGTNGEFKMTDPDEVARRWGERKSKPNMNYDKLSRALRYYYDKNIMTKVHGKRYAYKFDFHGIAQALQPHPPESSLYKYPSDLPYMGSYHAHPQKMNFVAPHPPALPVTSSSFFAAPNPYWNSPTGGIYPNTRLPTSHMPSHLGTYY
Outline: as §1

[5] = target: ELF1 (Homo sapiens, UniProt P32519 1-619)
Outline: as §1

[6] = target: T5, EHF (Homo sapiens, UniProt Q9NZC4 1-300)
T5 sequence: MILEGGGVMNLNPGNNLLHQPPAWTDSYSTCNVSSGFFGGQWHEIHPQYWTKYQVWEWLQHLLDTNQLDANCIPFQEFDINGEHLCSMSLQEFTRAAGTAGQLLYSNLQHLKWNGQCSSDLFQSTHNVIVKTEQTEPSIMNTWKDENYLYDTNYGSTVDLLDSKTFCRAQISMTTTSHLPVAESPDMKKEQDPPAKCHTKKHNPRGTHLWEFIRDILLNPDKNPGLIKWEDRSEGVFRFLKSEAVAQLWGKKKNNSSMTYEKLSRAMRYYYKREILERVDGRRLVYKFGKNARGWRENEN
Outline: as §1

[7] = target: SPI1 (Homo sapiens, UniProt P17947 1-270)
Outline: as §1

[8] = target: SPIB (Homo sapiens, UniProt Q01892 1-262)
Outline: as §1

[9] = target: T6, ELK3 (Homo sapiens, UniProt P41970 1-407)
T6 sequence: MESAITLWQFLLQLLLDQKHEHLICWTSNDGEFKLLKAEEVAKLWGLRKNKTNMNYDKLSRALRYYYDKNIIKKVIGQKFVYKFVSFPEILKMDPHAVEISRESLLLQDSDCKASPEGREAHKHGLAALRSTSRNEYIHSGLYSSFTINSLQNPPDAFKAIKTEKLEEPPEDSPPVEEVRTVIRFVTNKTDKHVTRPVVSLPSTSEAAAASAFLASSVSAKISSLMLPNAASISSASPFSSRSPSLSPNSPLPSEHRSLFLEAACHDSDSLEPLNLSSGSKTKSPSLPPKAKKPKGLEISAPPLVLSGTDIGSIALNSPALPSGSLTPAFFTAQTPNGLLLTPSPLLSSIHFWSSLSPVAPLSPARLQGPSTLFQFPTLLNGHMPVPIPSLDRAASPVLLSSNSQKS
Outline: as §1

Chain of ELF1 (P32519 whole entry): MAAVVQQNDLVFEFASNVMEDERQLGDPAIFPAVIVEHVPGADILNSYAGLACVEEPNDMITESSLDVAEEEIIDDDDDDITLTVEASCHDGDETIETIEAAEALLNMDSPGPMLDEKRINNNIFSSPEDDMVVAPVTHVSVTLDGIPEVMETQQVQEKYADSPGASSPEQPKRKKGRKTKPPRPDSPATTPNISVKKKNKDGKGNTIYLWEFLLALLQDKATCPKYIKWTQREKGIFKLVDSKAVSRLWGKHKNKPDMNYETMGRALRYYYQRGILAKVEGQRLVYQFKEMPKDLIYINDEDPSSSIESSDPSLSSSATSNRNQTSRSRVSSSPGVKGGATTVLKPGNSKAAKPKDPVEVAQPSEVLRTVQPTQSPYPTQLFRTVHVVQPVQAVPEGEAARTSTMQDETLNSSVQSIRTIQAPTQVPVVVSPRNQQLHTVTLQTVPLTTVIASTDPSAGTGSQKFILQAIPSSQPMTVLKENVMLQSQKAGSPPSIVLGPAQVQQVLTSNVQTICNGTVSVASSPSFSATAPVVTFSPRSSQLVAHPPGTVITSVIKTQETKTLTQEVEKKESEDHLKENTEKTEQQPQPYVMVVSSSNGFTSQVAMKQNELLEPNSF
Chain of SPIB (Q01892 whole entry): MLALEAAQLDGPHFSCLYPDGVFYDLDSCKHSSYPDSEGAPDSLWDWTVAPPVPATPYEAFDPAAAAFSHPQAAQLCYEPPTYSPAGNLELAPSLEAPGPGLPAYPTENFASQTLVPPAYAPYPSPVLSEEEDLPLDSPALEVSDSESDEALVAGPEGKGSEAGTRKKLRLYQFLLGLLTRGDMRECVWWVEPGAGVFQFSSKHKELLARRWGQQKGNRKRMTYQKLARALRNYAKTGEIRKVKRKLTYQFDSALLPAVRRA

| Sequence | binding signal [1] | binding signal [2] | binding signal [3] | binding signal [4] | binding signal [5] | binding signal [6] | binding signal [7] | binding signal [8] | binding signal [9] |
| --- | --- | --- | --- | --- | --- | --- | --- | --- | --- |
| GTGTTC | 1.13 fold enrichment (6-mer frequency, TF over GST control) | 1.25 fold enrichment (6-mer frequency, TF over GST control) | 1.26 fold enrichment (6-mer frequency, TF over GST control) | 1.22 fold enrichment (6-mer frequency, TF over GST control) | 1.1 fold enrichment (6-mer frequency, TF over GST control) | 1.15 fold enrichment (6-mer frequency, TF over GST control) | 1.28 fold enrichment (6-mer frequency, TF over GST control) | 1.09 fold enrichment (6-mer frequency, TF over GST control) | 1.1 fold enrichment (6-mer frequency, TF over GST control) |
| TCCTGA | 1.43 fold enrichment (6-mer frequency, TF over GST control) | 1.45 fold enrichment (6-mer frequency, TF over GST control) | 1.47 fold enrichment (6-mer frequency, TF over GST control) | 1.5 fold enrichment (6-mer frequency, TF over GST control) | 1.41 fold enrichment (6-mer frequency, TF over GST control) | 1.45 fold enrichment (6-mer frequency, TF over GST control) | 1.47 fold enrichment (6-mer frequency, TF over GST control) | 1.46 fold enrichment (6-mer frequency, TF over GST control) | 1.54 fold enrichment (6-mer frequency, TF over GST control) |
| CCTTGT | 1.33 fold enrichment (6-mer frequency, TF over GST control) | 1.29 fold enrichment (6-mer frequency, TF over GST control) | 1.25 fold enrichment (6-mer frequency, TF over GST control) | 1.37 fold enrichment (6-mer frequency, TF over GST control) | 1.23 fold enrichment (6-mer frequency, TF over GST control) | 1.24 fold enrichment (6-mer frequency, TF over GST control) | 1.25 fold enrichment (6-mer frequency, TF over GST control) | 1.28 fold enrichment (6-mer frequency, TF over GST control) | 1.18 fold enrichment (6-mer frequency, TF over GST control) |
| TGGAAA | 1.09 fold enrichment (6-mer frequency, TF over GST control) | 1.12 fold enrichment (6-mer frequency, TF over GST control) | 1.19 fold enrichment (6-mer frequency, TF over GST control) | 1.11 fold enrichment (6-mer frequency, TF over GST control) | 1.04 fold enrichment (6-mer frequency, TF over GST control) | 1.1 fold enrichment (6-mer frequency, TF over GST control) | 1.16 fold enrichment (6-mer frequency, TF over GST control) | 1.17 fold enrichment (6-mer frequency, TF over GST control) | 1.15 fold enrichment (6-mer frequency, TF over GST control) |
| CGGATA | 1.15 fold enrichment (6-mer frequency, TF over GST control) | 1.27 fold enrichment (6-mer frequency, TF over GST control) | 1.09 fold enrichment (6-mer frequency, TF over GST control) | 1.5 fold enrichment (6-mer frequency, TF over GST control) | 1.16 fold enrichment (6-mer frequency, TF over GST control) | 1.19 fold enrichment (6-mer frequency, TF over GST control) | 1.1 fold enrichment (6-mer frequency, TF over GST control) | 1.15 fold enrichment (6-mer frequency, TF over GST control) | 1.33 fold enrichment (6-mer frequency, TF over GST control) |
| GTTTAT | 1.09 fold enrichment (6-mer frequency, TF over GST control) | 1.02 fold enrichment (6-mer frequency, TF over GST control) | 1.08 fold enrichment (6-mer frequency, TF over GST control) | 1.05 fold enrichment (6-mer frequency, TF over GST control) | 1.06 fold enrichment (6-mer frequency, TF over GST control) | 1.06 fold enrichment (6-mer frequency, TF over GST control) | 1.07 fold enrichment (6-mer frequency, TF over GST control) | 1.1 fold enrichment (6-mer frequency, TF over GST control) | 1.12 fold enrichment (6-mer frequency, TF over GST control) |
| GACATC | 1.36 fold enrichment (6-mer frequency, TF over GST control) | 1.4 fold enrichment (6-mer frequency, TF over GST control) | 1.31 fold enrichment (6-mer frequency, TF over GST control) | 1.27 fold enrichment (6-mer frequency, TF over GST control) | 1.21 fold enrichment (6-mer frequency, TF over GST control) | 1.35 fold enrichment (6-mer frequency, TF over GST control) | 1.26 fold enrichment (6-mer frequency, TF over GST control) | 1.3 fold enrichment (6-mer frequency, TF over GST control) | 1.38 fold enrichment (6-mer frequency, TF over GST control) |
| CTGTGC | 1.09 fold enrichment (6-mer frequency, TF over GST control) | 1.18 fold enrichment (6-mer frequency, TF over GST control) | 1.12 fold enrichment (6-mer frequency, TF over GST control) | 1.11 fold enrichment (6-mer frequency, TF over GST control) | 1.14 fold enrichment (6-mer frequency, TF over GST control) | 1.02 fold enrichment (6-mer frequency, TF over GST control) | 1.02 fold enrichment (6-mer frequency, TF over GST control) | 1.13 fold enrichment (6-mer frequency, TF over GST control) | 1.09 fold enrichment (6-mer frequency, TF over GST control) |
